The nature of assay [1]: EMT-state selective cytotoxicity in co-culture – imaging, PC-3E GFP, TEM4-18 mCherry, primary screen (AID 1345086;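 active means compounds killing one labelled cell type while sparing the other, by normalised counts and ratio limits, not self-fluorescent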;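 on all read-outs here: cells exposed to compound for 72 h before imaging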;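 on red/green cell ratio (normalised): normalised mesenchymal count divided by normalised epithelial count so high means epithelial killing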). The note with it: PC-3E GFP / TEM4-18 mCherry co-culture, imaging cell counts, at 1 µM; for red/green cell ratio (normalised): actives lie on both sides, counts scaled to control wells, 1 = unselective.
Assay [2] is described as follows: viability loss with induced miR-34 in A549 – imaging, A549 dox-inducible miR-34, nuclei and caspase counts, primary screen (AID 1347080). The note with it: A549 miR-34 inducible, Hoechst nuclei count, 48 h.
Assay [3] addresses NAD(+) hydrolase SARM1 (Homo sapiens) (UniProt Q6SZW1). Briefly: blocking NAD cleavage by SARM1 SAM-TIR – cell lysate, NAD-Glo luminescence (AID 1508614;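 active means compound whose remaining NAD level is above about 45 nM, limit read from the data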). The following applies: SAM-TIR HEK293T lysate NADase, at 1 µM, stronger effect = higher value.
Assay [4] in a line: P. berghei load reduction in hepatocytes – cell-based, HepG2, luciferase luminescence, HepG2 viability, primary screen (AID 624349; in the data active means parasite load remaining mostly below about 12%, no sharp cut-off; inactive means mostly above about 10%;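 further: 100% = mean of DMSO negative control wells on the same plate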). The following applies: P. berghei liver stage in HepG2, luciferase luminescence, concentration not given here; parasite load remaining: stronger effect = lower value; viability: measured here: HepG2 viability without parasites.
Assay [5] can be described thus: MELAS cybrid and Rieske KO viability enhancers – cell-based, MELAS cybrids, Rieske KO mouse fibroblasts, CellTiter-Glo, primary screen (AID 1508586;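 active means mean z-score across replicates of 1.96 or higher in either the MELAS or the Rieske mutant cell line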;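 further: z relative to plate mean and SD of compound and empty wells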). The note with it: low glucose. In general terms: In ATP-based viability assays light output follows the ATP content of the culture.
The nature of assay [6]: galactose survival enhancers in mitochondrial complex I cybrids – cell-based, galactose medium, ATP luminescence, primary screen (AID 1645843;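 active means z-score of at least 1.8 in each of two replicates, scored against plate mean and spread of sample wells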;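 further: positive z means more ATP and so rescue of galactose-driven cybrid death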). The note with it: complex I mutant cybrid cells, 72 h, stronger effect = higher value.
Where [7] appears, read: measured here: epithelial PC-3E GFP cell survival.
The mark [8] stands for this setting: measured here: mesenchymal TEM4-18 mCherry cell survival.
[9] abbreviates: stronger effect = lower value, cell number ratio, induced over uninduced.
Where [10] appears, read: measured here: relative caspase fold change +Dox/-Dox.
The mark [11] stands for this setting: measured here: total cells with miR-34 induction, stronger effect = lower value.
The mark [12] stands for this setting: measured here: total cells without miR-34 induction.
[13] abbreviates: MELAS cybrid survival, CellTiter-Glo 48 h, stronger effect = higher value.
Setting [14] is: Rieske KO mouse fibroblast survival, CellTiter-Glo 72 h.

“And” between values parts separate entries of the source, which are not always exact repeats. Identical values can stand only once. The source made the active and inactive calls.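 How the source made its calls, unless noted: active means compounds whose cell count with miR-34 switched on is under 0.7 times the count with it off; inactive means the rest.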

Chain of NAD(+) hydrolase SARM1 (Homo sapiens) (Q6SZW1 whole entry, looked up): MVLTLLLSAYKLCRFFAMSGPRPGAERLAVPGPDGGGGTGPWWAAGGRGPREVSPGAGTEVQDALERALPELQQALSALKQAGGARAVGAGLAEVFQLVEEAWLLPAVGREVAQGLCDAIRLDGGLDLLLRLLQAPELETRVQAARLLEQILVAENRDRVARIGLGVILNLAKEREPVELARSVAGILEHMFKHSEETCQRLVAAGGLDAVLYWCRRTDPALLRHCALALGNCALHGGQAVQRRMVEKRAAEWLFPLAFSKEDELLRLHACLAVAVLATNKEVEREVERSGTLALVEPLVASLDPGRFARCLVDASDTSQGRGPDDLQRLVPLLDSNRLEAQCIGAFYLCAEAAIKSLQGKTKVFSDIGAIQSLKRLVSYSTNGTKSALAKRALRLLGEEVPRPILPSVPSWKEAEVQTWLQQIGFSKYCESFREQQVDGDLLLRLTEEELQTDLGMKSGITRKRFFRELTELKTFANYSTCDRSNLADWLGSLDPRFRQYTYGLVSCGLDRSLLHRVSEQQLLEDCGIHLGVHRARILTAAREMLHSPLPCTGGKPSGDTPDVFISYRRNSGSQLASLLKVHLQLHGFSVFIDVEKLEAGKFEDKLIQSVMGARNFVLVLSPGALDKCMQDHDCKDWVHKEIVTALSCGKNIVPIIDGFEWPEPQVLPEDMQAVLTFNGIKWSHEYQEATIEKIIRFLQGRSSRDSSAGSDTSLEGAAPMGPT

Turning to `Cc1nccnc1N1CCCCC1`, the red/green cell ratio (normalised) in assay [1] is 1.12 (inactive). In addition, the normalised cell number in assay [1] (setting [7]) amounted to 0.93; in assay [1] (setting [8]), 1.04. Besides, the fold change in assay [2] (setting [9]) is 0.964 (inactive); in assay [2] (setting [10]) it was 0.767. Besides, the cell count is 9440 in assay [2] (setting [11]) and 9790 in assay [2] (setting [12]). Besides, the remaining NAD in assay [3] was 10 nM (inactive).

For the compound `NC1CCN(c2c(F)cc3c(=O)c(C(=O)O)cn(C4CC4)c3c2Cl)C1` (centres undefined), the parasite load remaining in assay [4] was 12.5% (inactive). Further, the viability in assay [4] came to 73%. In addition, the red/green cell ratio (normalised) in assay [1] was 1.1 (inactive) and 0.63 (inactive). Further, the normalised cell number in assay [1] (setting [7]) is 1 and 1.34; in assay [1] (setting [8]), 1.09 and 0.84. The fold change in assay [2] (setting [9]) is 0.917 (inactive) and 0.881 (inactive); in assay [2] (setting [10]) it was 1.1 and 1.36. Further, the cell count in assay [2] (setting [11]) was 7910 and 9140; in assay [2] (setting [12]), 8620 and 10400. The z-score in assay [5] (setting [13]) is 0.53 (inactive) and 0.358 (inactive); in assay [5] (setting [14]), -0.371 and 0.0233; in assay [6] it was 0.72 (inactive). Further, the remaining NAD in assay [3] is 10 nM (inactive).

As for `CC(C)N1CCN(c2ccc(OC[C@H]3CO[C@](Cn4cncn4)(c4ccc(Cl)cc4Cl)O3)cc2)CC1`, in assay [4], the parasite load remaining was 37.3% (inactive). Also, the viability in assay [4] is 97.4%. In addition, the red/green cell ratio (normalised) in assay [1] is 0.77 (inactive). Further, the normalised cell number stood at 1.12 in assay [1] (setting [7]) and 0.87 in assay [1] (setting [8]). Moreover, the fold change in assay [2] (setting [9]) was 0.864 (inactive); in assay [2] (setting [10]), 1.54. Also, the cell count in assay [2] (setting [11]) amounted to 9020; in assay [2] (setting [12]), 10400. Also, the results for the z-score in assay [5] (setting [13]) and in assay [5] (setting [14]) were -0.379 (inactive) and 0.124, respectively. In addition, in assay [3], the remaining NAD was 10 nM (inactive).

Consider `FC(F)(Cl)C(F)(F)Cl`, for which, in assay [1], the red/green cell ratio (normalised) was 1.02 (inactive). Further, the figures for the normalised cell number in assay [1] (setting [7]) and in assay [1] (setting [8]) were 0.91 and 0.93, respectively. The fold change in assay [2] (setting [9]) is 0.926 (inactive); in assay [2] (setting [10]), 0.734. In addition, the figures for the cell count in assay [2] (setting [11]) and in assay [2] (setting [12]) were 9510 and 10300, respectively. Further, the remaining NAD in assay [3] is 10 nM (inactive).

`Cc1c(C)c2c(c(C)c1O)CCC(C)(C(=O)O)O2` (centres undefined): in assay [4], the parasite load remaining is 201% (inactive) and 66.3% (inactive). The viability in assay [4] is 117% and 76.7%. Further, the red/green cell ratio (normalised) in assay [1] is 0.84 (inactive). The normalised cell number worked out at 1.17 in assay [1] (setting [7]) and 0.98 in assay [1] (setting [8]). The results for the fold change in assay [2] (setting [9]) and in assay [2] (setting [10]) were 0.854 (inactive) and 1.44, respectively. In addition, the cell count was 8370 in assay [2] (setting [11]) and 9800 in assay [2] (setting [12]). Also, the z-score in assay [5] (setting [13]) is -0.259 (inactive); in assay [5] (setting [14]), -0.0183.

Take `CC(O)CC(C)(C)O` (centres undefined): the red/green cell ratio (normalised) in assay [1] is 0.94 (inactive). For the same compound, the normalised cell number in assay [1] (setting [7]) worked out at 1; in assay [1] (setting [8]), 0.94. In addition, the fold change was 0.91 (inactive) in assay [2] (setting [9]) and 0.891 in assay [2] (setting [10]). Also, the cell count worked out at 8730 in assay [2] (setting [11]) and 9590 in assay [2] (setting [12]). The remaining NAD in assay [3] was 10 nM (inactive).

For `CC1(C)OC(=O)C(OCC2CC2)=C1c1ccc(S(C)(=O)=O)cc1`, the red/green cell ratio (normalised) in assay [1] was 1.08 (inactive). Besides, the values for the normalised cell number in assay [1] (setting [7]) and in assay [1] (setting [8]) were 1.02 and 1.1, respectively. The fold change was 0.945 (inactive) in assay [2] (setting [9]) and 0.86 in assay [2] (setting [10]). Further, the cell count came out at 8900 in assay [2] (setting [11]) and 9420 in assay [2] (setting [12]). In assay [3], the remaining NAD was 10 nM (inactive).

For the compound `Cc1ccc(S(=O)(=O)NCl)cc1`, in assay [1], the red/green cell ratio (normalised) was 0.85 (inactive). For the same compound, the normalised cell number in assay [1] (setting [7]) was found to be 0.97; in assay [1] (setting [8]) it was 0.83. Besides, the fold change in assay [2] (setting [9]) is 0.925 (inactive); in assay [2] (setting [10]) it was 0.99. Besides, the cell count in assay [2] (setting [11]) is 8910; in assay [2] (setting [12]), 9630. In addition, the remaining NAD in assay [3] was 10 nM (inactive).

Take `Cc1cc(-c2ccc(N=Nc3ccc4c(S(=O)(=O)O)cc(S(=O)(=O)O)c(N)c4c3O)c(C)c2)ccc1N=Nc1ccc2c(S(=O)(=O)O)cc(S(=O)(=O)O)c(N)c2c1O`: in assay [1], the red/green cell ratio (normalised) is 0.96 (inactive). In addition, the normalised cell number in assay [1] (setting [7]) came to 0.99; in assay [1] (setting [8]), 0.95. In addition, the fold change was 0.905 (inactive) in assay [2] (setting [9]) and 0.718 in assay [2] (setting [10]). The cell count in assay [2] (setting [11]) worked out at 8810; in assay [2] (setting [12]), 9740. In assay [3], the remaining NAD is 10 nM (inactive).

The term viability denotes a read-out of living cells in per cent, often relative to untreated cells.

These data come from PubChem BioAssay.
